The supplement of paper PMC10849652
Of roughly 8,800 targets only a part is listed; those with a hit were picked by preference. About 0.5% of all pairs of compound and target were hits. Values without a mark were called inactive.

Assays:
Assay in all cases: log2 fold change, soluble protein after heating vs DMSO (PISA); higher = thermal stabilisation; K562 lysate, 10 uM; active = over 0.2 and 3.5 SD of the protein, either way, in both replicates (recomputed)
erlotinib = compound: C#Cc1cccc(Nc2ncnc3cc(OCCOC)c(OCCOC)cc23)c1 [erlotinib]
Summary of the method: (§1)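 K562 pellets were dounce-homogenised in PBS pH 7.4 containing 1 mM MgCl2, and the crude extract, at 1 mg/mL protein, was exposed to 10 μM compound for 30 min. Aliquots were heated for 3 min across 48°C-58°C, pooled, brought to 0.5% NP-40 at 4°C and spun at 21,000xg for 90 min, with the supernatant taken as soluble protein. TMTpro 16plex LC-MS/MS with equalised channel sums quantified that protein. Values are log-two fold changes in thermal stability relative to solvent controls, taken from duplicates.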

[1] = compound: C/C(=N\NC(=O)C1=CC(=CC=C1)S(=O)(=O)N2CCOCC2)/C3=C(C=CC(=C3)Cl)O
Summary of the method: as §1

[2] = compound: C1=CC(=CC=C1C2=NC3=C(N2)C=C(C=C3)C(=O)N)OC4=CC=C(C=C4)Cl
Summary of the method: as §1

[3] = compound: C1=CC2=C(C=CC(=C2)/C=C\3/C(=O)NC(=NCC4=CC=CS4)S3)N=C1
Summary of the method: as §1

[4] = compound: C1=CC2=NC=CN=C2C=C1/C=C/3\C(=O)NC(=O)S3
Summary of the method: as §1

[5] = compound: C1=CC=C(C=C1)C2=NC(=C(N2)C3=CC=NC=C3)C4=CC(=C(C=C4)Cl)O
Summary of the method: as §1

[6] = compound: C1=CC=C2C(=C1)C3=NNC4=CC=CC(=C43)C2=O
Summary of the method: as §1

[7] = compound: C1CCN(C1)C(=O)NC2=CC=CC(=C2)NC3=NC=C(C(=N3)NCCC4=CN=CN4)Br
Summary of the method: as §1

[8] = compound: C1CN(CCC1(CC2=CC=C(C=C2)Cl)N)C3=NC=NC4=C3C=CN4
Summary of the method: as §1

IRAK-1-4 Inhibitor I = compound: C1COCCN1CCN2C3=CC=CC=C3N=C2NC(=O)C4=CC(=CC=C4)[N+](=O)[O-] [IRAK-1-4 Inhibitor I]
Summary of the method: as §1

Chain of UniProt Q8TEQ8 (Q8TEQ8 whole entry, looked up): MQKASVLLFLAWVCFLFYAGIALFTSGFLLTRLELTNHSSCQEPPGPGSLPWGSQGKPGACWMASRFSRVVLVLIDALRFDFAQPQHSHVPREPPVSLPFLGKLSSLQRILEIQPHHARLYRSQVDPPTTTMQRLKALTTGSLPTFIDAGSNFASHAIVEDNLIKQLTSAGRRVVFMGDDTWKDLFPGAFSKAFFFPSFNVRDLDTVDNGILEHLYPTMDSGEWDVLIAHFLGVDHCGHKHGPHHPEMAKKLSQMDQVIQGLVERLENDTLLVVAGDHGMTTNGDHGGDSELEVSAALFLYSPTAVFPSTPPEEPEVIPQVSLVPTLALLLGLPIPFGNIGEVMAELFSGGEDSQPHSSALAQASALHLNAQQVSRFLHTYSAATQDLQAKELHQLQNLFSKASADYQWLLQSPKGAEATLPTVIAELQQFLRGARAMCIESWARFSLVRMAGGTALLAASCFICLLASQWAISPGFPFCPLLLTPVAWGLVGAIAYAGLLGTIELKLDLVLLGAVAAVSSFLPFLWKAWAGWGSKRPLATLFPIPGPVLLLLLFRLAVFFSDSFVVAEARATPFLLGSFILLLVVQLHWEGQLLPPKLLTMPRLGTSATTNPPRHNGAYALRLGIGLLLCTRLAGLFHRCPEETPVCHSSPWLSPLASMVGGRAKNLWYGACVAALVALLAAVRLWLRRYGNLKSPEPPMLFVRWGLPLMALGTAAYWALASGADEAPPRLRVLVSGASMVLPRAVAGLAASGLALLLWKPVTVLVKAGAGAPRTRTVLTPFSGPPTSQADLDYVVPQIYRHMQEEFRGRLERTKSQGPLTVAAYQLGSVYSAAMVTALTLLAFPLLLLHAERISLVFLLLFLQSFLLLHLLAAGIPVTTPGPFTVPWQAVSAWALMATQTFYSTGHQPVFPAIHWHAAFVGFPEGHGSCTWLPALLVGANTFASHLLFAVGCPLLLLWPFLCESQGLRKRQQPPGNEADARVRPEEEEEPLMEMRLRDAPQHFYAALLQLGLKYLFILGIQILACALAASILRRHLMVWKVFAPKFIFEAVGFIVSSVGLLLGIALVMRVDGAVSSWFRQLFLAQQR
Chain of UniProt Q13362 (Q13362 whole entry, looked up): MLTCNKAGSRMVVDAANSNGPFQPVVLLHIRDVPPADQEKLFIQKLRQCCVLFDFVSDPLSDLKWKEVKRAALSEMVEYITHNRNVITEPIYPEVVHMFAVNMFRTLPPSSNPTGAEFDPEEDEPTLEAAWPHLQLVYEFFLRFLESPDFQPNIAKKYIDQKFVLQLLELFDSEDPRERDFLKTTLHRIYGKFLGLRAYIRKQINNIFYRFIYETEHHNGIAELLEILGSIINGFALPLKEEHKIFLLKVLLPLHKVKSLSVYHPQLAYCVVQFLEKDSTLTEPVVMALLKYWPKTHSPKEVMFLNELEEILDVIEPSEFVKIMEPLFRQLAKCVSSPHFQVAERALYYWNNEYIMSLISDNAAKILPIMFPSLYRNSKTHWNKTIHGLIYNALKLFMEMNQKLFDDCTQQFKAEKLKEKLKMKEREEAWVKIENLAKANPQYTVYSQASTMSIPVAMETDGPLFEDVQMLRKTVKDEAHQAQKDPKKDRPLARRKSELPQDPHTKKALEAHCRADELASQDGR
Chain of UniProt Q9HBH1 (Q9HBH1 whole entry, looked up): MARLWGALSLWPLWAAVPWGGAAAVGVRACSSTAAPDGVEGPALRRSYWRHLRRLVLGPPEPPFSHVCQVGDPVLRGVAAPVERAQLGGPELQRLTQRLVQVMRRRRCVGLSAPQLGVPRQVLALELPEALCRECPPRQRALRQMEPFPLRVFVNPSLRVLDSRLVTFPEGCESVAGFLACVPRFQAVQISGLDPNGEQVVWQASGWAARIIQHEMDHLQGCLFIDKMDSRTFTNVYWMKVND
Chain of UniProt O00264 (O00264 whole entry, looked up): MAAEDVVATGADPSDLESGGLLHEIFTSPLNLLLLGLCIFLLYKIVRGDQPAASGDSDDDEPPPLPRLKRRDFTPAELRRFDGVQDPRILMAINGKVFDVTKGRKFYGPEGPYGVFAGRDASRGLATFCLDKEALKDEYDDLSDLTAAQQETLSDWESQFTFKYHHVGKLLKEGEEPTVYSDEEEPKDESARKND
Chain of UniProt O95336 (O95336 whole entry, looked up): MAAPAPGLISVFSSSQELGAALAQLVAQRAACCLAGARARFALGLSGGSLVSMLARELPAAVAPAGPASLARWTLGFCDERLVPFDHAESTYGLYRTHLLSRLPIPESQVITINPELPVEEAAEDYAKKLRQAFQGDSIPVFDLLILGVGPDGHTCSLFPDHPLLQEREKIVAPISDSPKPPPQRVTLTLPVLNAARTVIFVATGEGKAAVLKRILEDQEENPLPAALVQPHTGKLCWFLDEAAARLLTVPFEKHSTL
Chain of UniProt Q8N8N7 (Q8N8N7 whole entry, looked up): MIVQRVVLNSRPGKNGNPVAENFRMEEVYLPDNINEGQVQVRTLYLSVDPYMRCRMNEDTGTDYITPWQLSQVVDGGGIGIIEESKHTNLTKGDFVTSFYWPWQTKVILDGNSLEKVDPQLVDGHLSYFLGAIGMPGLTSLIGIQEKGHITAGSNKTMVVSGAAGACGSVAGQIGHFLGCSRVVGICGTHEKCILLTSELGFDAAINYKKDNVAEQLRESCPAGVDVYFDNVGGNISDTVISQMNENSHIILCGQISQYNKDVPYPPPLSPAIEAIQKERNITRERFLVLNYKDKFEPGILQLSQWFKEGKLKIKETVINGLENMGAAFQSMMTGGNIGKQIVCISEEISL
Chain of UniProt P15735 (P15735 whole entry, looked up): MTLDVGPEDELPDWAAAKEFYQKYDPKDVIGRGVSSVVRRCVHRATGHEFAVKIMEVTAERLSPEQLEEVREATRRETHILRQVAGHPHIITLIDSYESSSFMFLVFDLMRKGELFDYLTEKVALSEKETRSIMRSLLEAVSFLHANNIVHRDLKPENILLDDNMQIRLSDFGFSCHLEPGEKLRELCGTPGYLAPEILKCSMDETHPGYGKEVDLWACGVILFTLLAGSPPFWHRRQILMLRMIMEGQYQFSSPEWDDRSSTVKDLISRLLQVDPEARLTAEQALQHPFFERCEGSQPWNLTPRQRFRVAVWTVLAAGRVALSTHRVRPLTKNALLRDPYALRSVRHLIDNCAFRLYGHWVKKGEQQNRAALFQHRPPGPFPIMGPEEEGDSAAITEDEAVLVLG
Chain of UniProt Q13442 (Q13442 whole entry, looked up): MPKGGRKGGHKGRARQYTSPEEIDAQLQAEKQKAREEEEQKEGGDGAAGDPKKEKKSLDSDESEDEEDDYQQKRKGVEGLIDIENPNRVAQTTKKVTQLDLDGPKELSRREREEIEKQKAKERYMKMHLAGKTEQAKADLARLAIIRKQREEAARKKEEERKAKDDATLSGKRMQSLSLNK
Chain of UniProt Q8WUM4 (Q8WUM4 whole entry, looked up): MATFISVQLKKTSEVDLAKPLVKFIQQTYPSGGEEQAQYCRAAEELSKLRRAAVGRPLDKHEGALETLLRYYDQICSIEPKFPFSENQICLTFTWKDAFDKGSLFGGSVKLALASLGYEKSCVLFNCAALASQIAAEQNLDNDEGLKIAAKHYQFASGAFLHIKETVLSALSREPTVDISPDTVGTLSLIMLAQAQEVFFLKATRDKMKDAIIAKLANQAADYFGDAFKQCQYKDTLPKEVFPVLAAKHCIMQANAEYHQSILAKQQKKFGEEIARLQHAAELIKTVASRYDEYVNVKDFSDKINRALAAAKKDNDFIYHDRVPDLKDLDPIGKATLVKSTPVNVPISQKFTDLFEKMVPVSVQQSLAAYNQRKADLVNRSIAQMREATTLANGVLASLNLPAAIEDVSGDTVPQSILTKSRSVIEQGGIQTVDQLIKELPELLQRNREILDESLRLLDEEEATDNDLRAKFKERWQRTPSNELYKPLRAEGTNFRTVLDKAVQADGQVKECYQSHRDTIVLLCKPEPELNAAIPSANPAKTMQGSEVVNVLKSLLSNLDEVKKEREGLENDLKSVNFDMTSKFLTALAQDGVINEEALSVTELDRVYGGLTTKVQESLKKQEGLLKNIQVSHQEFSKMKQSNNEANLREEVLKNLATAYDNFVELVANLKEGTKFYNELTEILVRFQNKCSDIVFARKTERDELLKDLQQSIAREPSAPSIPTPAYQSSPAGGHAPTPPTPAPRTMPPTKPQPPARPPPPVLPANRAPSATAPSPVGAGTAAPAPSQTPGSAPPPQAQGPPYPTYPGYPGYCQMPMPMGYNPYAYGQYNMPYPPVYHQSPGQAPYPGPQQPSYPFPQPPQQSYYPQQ
Chain of UniProt O00541 (O00541 whole entry, looked up): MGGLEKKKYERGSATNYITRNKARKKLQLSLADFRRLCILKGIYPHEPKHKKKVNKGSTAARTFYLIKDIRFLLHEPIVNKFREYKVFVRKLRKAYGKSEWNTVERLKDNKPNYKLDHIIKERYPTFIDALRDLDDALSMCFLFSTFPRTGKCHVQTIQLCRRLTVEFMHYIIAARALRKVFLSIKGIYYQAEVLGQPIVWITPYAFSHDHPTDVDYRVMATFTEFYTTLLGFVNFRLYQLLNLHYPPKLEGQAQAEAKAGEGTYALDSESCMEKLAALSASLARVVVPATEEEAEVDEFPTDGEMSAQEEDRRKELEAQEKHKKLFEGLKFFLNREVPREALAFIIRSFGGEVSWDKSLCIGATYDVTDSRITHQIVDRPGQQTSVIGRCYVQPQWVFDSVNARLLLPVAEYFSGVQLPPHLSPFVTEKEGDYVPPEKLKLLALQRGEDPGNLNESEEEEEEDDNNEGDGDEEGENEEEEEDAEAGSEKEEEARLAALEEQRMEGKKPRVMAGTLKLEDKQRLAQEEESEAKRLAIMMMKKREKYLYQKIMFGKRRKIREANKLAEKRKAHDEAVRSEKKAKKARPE
Chain of UniProt P28065 (P28065 whole entry, looked up): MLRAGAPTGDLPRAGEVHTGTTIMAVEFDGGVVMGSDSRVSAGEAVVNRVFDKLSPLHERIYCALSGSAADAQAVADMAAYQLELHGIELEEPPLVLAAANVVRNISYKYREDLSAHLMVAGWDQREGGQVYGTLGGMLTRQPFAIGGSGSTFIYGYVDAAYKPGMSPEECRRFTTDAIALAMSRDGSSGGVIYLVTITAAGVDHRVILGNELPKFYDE

Target	log2 fold change (erlotinib)	log2 fold change [1]	log2 fold change [2]	log2 fold change [3]	log2 fold change [4]	log2 fold change [5]	log2 fold change [6]	log2 fold change [7]	log2 fold change [8]	log2 fold change (IRAK-1-4 Inhibitor I)
PMS1 (UniProt P54277)	-0.024	0.012	0.041	-0.002	0.106	0.03	-0.094	-0.002	0.016	-0.027
PPP2R5C isoform 4 (UniProt Q13362)	0.025	-0.048	-0.054	-0.012	-0.009	0.044	-0.01	0.046	0.08	0.002
PTK2B (UniProt Q14289)	0.024	-0.012	0.001	-0.012	-0.053	0.027	0.066	0.067	-0.068	0.077
PPIL2 (UniProt Q13356)	-0.03	0.02	0.007	0.021	-0.002	0.039	-0.045	-0.036	0.003	-0.016
PRKAB2 (UniProt O43741)	-0.032	-0.165	0.096	-0.041	0.031	0.039	0.153	0.196	0.042	0.24
PPT2 isoform 3 (UniProt Q9UMR5)	0.038	-0.113	0.001	0.014	-0.012	-0.057	0.042	0.01	0.043	0.122
PPP2CA (UniProt P67775)	-0.088	0.134	-0.057	-0.045	-0.007	0.064	0.016	0.106	-0.027	-0.041
PIGO (UniProt Q8TEQ8)	0.179	-0.423	-0.266	0.242	0.132	0.001	-0.285	-0.001	0.117	0.114
PTGR2 (UniProt Q8N8N7)	0.01	0.064	0.001	0.065	-0.041	0.054	0.016	0.015	0.001	-0.035
PSMB9 (UniProt P28065)	0.02	-0.112	0.008	-0.062	-0.08	-0.061	0.033	-0.084	0.084	-0.048
QKI (UniProt Q96PU8)	-0.023	-0.018	-0.001	-0.005	0.012	-0.029	0.012	0.005	-0.034	0.027
PDCD6IP isoform 2 (UniProt Q8WUM4)	0.027	0.046	0.009	0.01	-0.02	0.007	-0.007	0.002	0.007	-0.002
PPOX (UniProt P50336)	-0.044	0.532 (active)	0	-0.015	-0.04	0.025	0.014	0	-0.041	-0.016
PHKG2 (UniProt P15735)	-0.106	0.062	0.04	0.075	0.104	0.022	0.231	0.045	-0.011	0.036
PRIM2 (UniProt P49643)	0.05	-0.12	0.032	0.007	-0.006	0.011	0.005	-0.016	0.017	0.027
PUS3 (UniProt Q9BZE2)	-0.014	0.043	-0.028	-0.048	0.048	-0.006	-0.064	-0.028	0.097	-0.058

Target	log2 fold change (erlotinib)	log2 fold change [1]	log2 fold change [2]	log2 fold change [3]	log2 fold change [4]	log2 fold change [5]	log2 fold change [6]	log2 fold change [7]	log2 fold change [8]	log2 fold change (IRAK-1-4 Inhibitor I)
PES1 (UniProt O00541)	0	-0.071	-0.014	-0.044	-0.001	0.001	-0.012	0.025	-0.056	0.037
PGRMC1 (UniProt O00264)	-0.032	-0.378	0.025	-0.029	0.003	0.018	-0.004	0.008	0.013	-0.005
PRKD3 (UniProt O94806)	-0.041	0.105	-0.123	-0.145	0.039	0.115	0.123	-0.163	-0.115	0.053
PMS2 (UniProt P54278)	0.036	0.012	-0.058	-0.005	-0.015	-0.028	-0.032	-0.013	0.012	0.001
PTPN1 (UniProt P18031)	-0.007	0.065	-0.015	0.025	-0.011	-0.005	-0.019	0.027	-0.017	0.024
PPP4R2 (UniProt Q9NY27)	0.004	-0.007	0.025	0.063	-0.029	-0.02	0.013	0.004	0.004	0.012
PGLS (UniProt O95336)	-0.019	-0.026	-0.08	-0.039	-0.039	-0.077	-0.04	-0.112	0.025	-0.043
PDAP1 (UniProt Q13442)	-0.01	-0.022	0.02	-0.005	0.001	-0.007	0.023	0.016	-0.012	0.026
PDF (UniProt Q9HBH1)	0.033	0.07	-0.072	0.005	-0.066	0.066	-0.013	0.047	-0.063	0.055
PYCR2 (UniProt Q96C36)	-0.013	0.014	0.011	-0.005	-0.013	0.003	-0.04	0.007	0.01	0.031
PCBP2 (UniProt H3BRU6)	0.094	-0.272	0.166	0.061	-0.057	-0.034	-0.15	-0.196	-0.096	0.009
PGGT1B (UniProt P53609)	-0.02	0.039	-0.076	-0.011	0.047	0.14	0.045	0.008	-0.018	-0.006
PRKAR2A (UniProt P13861)	0.001	0.032	0.02	-0.02	-0.009	0	-0.029	-0.252 (active)	-0.212	-0.06
PRKACA (UniProt P17612)	-0.033	-0.056	0.049	0.016	-0.015	-0.015	0.034	0.234	0.34	0.015
PELO (UniProt Q9BRX2)	0	-0.047	-0.058	-0.014	-0.002	0	-0.038	-0.021	-0.049	0
